Experimental data as given in PubChem BioAssay (Tox21).
Inconclusive results are not listed. Values without a mark were called inactive. The call rests on the fitted dose curve; in most records, active means well fitted cell-killing curve with a large enough effect in the repeat runs (not every such curve was filed as active); inconclusive means weak or mixed curves, or effect the other way; inactive means no such curve, though single readings can be large or run the other way.

Experiment: qHTS assay to identify small molecule antagonists of the farnesoid-X-receptor (FXR) signaling pathway - cell viability counter screen (AID 743221); further: nearly all actives have a fitted effect of over 50% in size
Conditions: FXR-bla HEK293T viability, CellTiter-Glo luminescence, 16 h; series mostly up to 62.6 µM; activity change, negative = cytotoxicity: at the top concentration
Excerpt: National Center for Advancing Translational Sciences [NCATS]
NIH Chemical Genomics Center [NCGC]
U.S. Environmental Protection Agency [EPA]
National Institutes of Environmental Health Sciences [NIEHS]
National Toxicology Program [NTP]
U.S. Food and Drug Administration [FDA]
The farnesoid-X-receptor (FXR), a nuclear hormone receptor, is highly expressed in liver, intestine, kidney and adrenal cortex. Natural ligands of FXR are the bile acids (Cholic acid, Chenodeoxy cholic acid etc). FXR is an important regulator of diverse metabolic pathways, including the bile acid homeostasis, lipid and glucose metabolisms. FXR regulates the expression of target genes by binding either as a monomer or as a heterodimer with the retinoid X receptor (RXR). Numerous studies have reported that FXR exerts protective function during cholestasis, diabetes, liver regeneration, and cancer. To identify compounds that inhibit FXR signaling, GeneBLAzer FXR-UAS-bla HEK 293T cell line (Invitrogen, Carlsbad, CA) containing a beta-lactamase reporter gene under the control of a UAS response element was used to screen the Tox21 10K compound library. The cytotoxicity of the Tox21 compound library against the FXR-bla cell line was tested in parallel by measuring the cell viability using CellTiter-Glo assay in the same wells.
Tox21 Assay Protocol Summary:
FXR-bla cells were dispensed at 5000 cells/5uL/well in 1536-well black wall/clear bottom plates using a Multidrop Combi (Thermo Fisher Scientific, Waltham, MA) dispenser. After the assay plates were incubated at 37 C and 5% CO2 for 5 h, 23 nL of compounds dissolved in DMSO, positive controls or DMSO only was transferred to the assay plate by a Pintool station (Kalypsys, San Diego, CA), followed by addition of 1 uL Chenodeoxycholic acid (50 uM, final concentration in the wells). The assay plates were incubated at 37C for 16 h. After 1 uL of LiveBLAzerTM B/G FRET substrate was added using a Bioraptr Flying Reagent Dispenser (FRD) workstation (Beckman Coulter, Indianapolis, IN), the plates were incubated at room temperature for 2 h, and fluorescence intensity was measured by an Envision plate reader (PerkinElmer, Shelton, CT). For cell viability readout that measures cytotoxicity, 4uL/well of CellTiter-Glo reagent was added into the assay plates using a Bioraptr FRD. After 30 min incubation at room temperature, the luminescence intensity in the plates was measured using a ViewLux plate reader (PerkinElmer).
On the % scale 0 is the no-effect control and ±100 the full control effect.

| Compound | activity change, negative = cytotoxicity |
| --- | --- |
| CCCCCCCCCCCCN1CCOCC1 | -0.328% |
| CCOCCn1c(N2CCCN(C)CC2)nc2ccccc21 | -8.02% |
| CS(C)=O | 15.7% |
| [O-][n+]1ccc(Cl)cc1 | 3.01% [at 81.1 µM] |
| Cc1c(Cl)cccc1[N+](=O)[O-] | -2.15% |
| CCCCCCCCCCCCSCCOCCO | -1.56% |
| O=Cc1ccc(Cl)c([N+](=O)[O-])c1 | 1.89% |
| Cc1cc(N)n(-c2ccccc2)n1 | -16.8% |
| COc1ccc(/C=C/S(=O)(=O)NC(=O)c2ccc(C)cc2Cl)cc1 | -15.8% |
| CC(=O)CC/C=C(\C)CC/C=C(\C)CC/C=C(\C)CCC=C(C)C | -1.3% |
| Sc1nc(S)nc(S)n1 | 2.63% |
| O=C(O)c1c2ccccc2cc2ccccc12 | 0.638% |
| CC(CCl)OC(C)CCl (stereo not given) | 2.06% |
| C=CC(C)(O)CC/C=C(/C)CCC=C(C)C (stereo not given) | 1.19% |
| C[C@H](CN1CCCC1)C(=O)c1ccc(C(F)(F)F)cc1 | 0.84% |
| Nc1ncnc2c1ncn2[C@@H]1O[C@H](CO)[C@@H](O)[C@H]1O | 8.75% |
| CCC(=O)O[C@@H]1C[C@H]2CC[C@]1(C)C2(C)C | 4.64% |
| CC(C)=CCC[C@H](C)CCO | -0.718% |
| COc1cc(CNC(=O)CCCC/C=C/C(C)C)ccc1O | 7.98% |
| Nc1ccc(-c2ccc(F)cc2)cc1 | -1.98% |

| Compound | activity change, negative = cytotoxicity |
| --- | --- |
| O=C(Cl)c1ccc(F)c(Cl)c1 | -3.38% |
| COc1ccc(/C(C)=C/C(=O)O)c(OC)c1 | 4.56% |
| O=C(O)c1ccncc1 | -0.814% [at 81.1 µM] |
| O=C(OCCN1CCOCC1)c1cccnc1Nc1cccc(C(F)(F)F)c1 | -5.23% |
| C[C@H]1C[C@H]2[C@@H]3CCC4=CC(=O)C=C[C@]4(C)[C@@]3(F)[C@@H](O)C[C@]2(C)[C@@]1(O)C(=O)COP(=O)(O)O | -4.88% |
| CC(C)(C)NCC(O)COc1ccc(NC(=O)NC2CCCCC2)cc1 (stereo not given) | -2.65% |
| CC(=O)S[C@H](C(=O)N[C@H]1Cc2ccccc2[C@H]2CCC[C@@H](C(=O)O)N2C1=O)C(C)C | -12.5% |
| Nc1ccc(F)cc1F | 3.32% [at 81.1 µM] |
| CCc1c(C)[nH]c2c1C(=O)C(CN1CCOCC1)CC2 (stereo not given) | -2.11% |
| NC(=O)c1ccccc1 | 4.37% [at 81.1 µM] |
| O=C(O)CNc1ccccc1 | 8.31% |
| OCCCO | -0.136% [at 81.1 µM] |
| O=C(Cl)c1cc(Cl)cc(Cl)c1 | 4.36% [at 81.1 µM] |
| CCN(CCCCOC(=O)c1ccc(OC)c(OC)c1)C(C)Cc1ccc(OC)cc1 (stereo not given) | 1.37% |
| O=c1c2ccccc2oc2ccccc12 | 3.22% |
| C=CC(O)CCCCC (stereo not given) | -2.15% |
| CC(CC(C#N)(c1ccccc1)C(C)C)N(C)C (stereo not given) | -12.6% |
| CC(=O)OCC(=O)[C@@]1(O)CC[C@H]2[C@@H]3CCC4=CC(=O)C=C[C@]4(C)[C@@]3(F)[C@@H](O)C[C@@]21C | -0.389% |
| Cc1ccccc1CCO | -0.0453% |
| Cc1ccc(S(=O)(=O)NC(=O)NC2CCCC2)cc1 | 16.2% |
